From PubChem
Compounds with a hit are over-represented: about 18% of the library has one in this group of screens.
CtBP-E1A inh: inhibitors of CtBP/E1A interaction. activity change, % (test concentration not listed). AlphaScreen GST-E1A/His-CtBP binding, 1536-well; stronger effect = lower value. AID 651724. 340,000 compounds, 0.49% hits; in the data active = activity change below about -65%; inconclusive = mostly about -30% to -63%
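In 5 uL wells, 23 nL compound meets equimolar GST-E1A and His-CtBP (5X stock 125 nM each) for 2 h, 37 °C. Beads (5X, 50 ug/mL) then 1 h, 37 °C, dark.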
IL1B secr inh: inhibitors of inflammasome signaling (IL-1 beta secretion). activity change, % at 57.5 µM. THP-1 LPS/ATP IL-1B secretion, AlphaLISA, 16 h; stronger effect = lower value. 360,000 compounds, 4.7% hits. AID 743279; in the data active = activity change below about -50%; inconclusive = mostly about -30% to -49%
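Secreted IL-1B measured by AlphaLISA bead assay after 16 h compound exposure of THP-1 cells; compounds (final up to 57.5 uM) added 1 h before LPS (250 ng/mL) and ATP (1.25 mM) stimulation; lower signal means less secretion.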
DT40 TDP1 CPT: DT40-hTDP1 cell growth loss with CPT; chicken DT40 Tdp1-/-;hTDP1 cells + 20 nM CPT, ATP luminescence, 48 h; Potency, µM (highest dose often 46.2 µM), inactives show at the highest dose activity change, negative = growth inhibition, usual class: inhibitors; 420,000 compounds, 12% hits; note: potency is the fitted concentration of half-maximal effect; nearly all actives have a fitted effect of over 55% in size
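Chicken DT40 Tdp1-/- cells complemented with human TDP1, 400 cells/well, exposed to compounds plus 20 nM camptothecin for at least 48 h at 37 C; viability read as ATP content by CellTiter-Glo luminescence.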
DT40 TDP1 no CPT: qHTS for Inhibitors of human tyrosyl-DNA phosphodiesterase 1 (TDP1): qHTS in cells in absence of CPT | 420,000 compounds, 15% hits | Potency, µM (series often up to 46.2 µM), inactives show at the highest dose activity change, negative = growth inhibition, most hits filed as inhibitors | DT40 Tdp1-/- hTDP1 cells, no CPT, ATP luminescence, 48 h; note: potency is the fitted concentration of half-maximal effect; nearly all actives have a fitted effect of over 55% in size
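No-CPT arm: Tdp1-/-;hTDP1 DT40 cells (400/well) plus compounds, incubated ≥48 hr at 37 °C. Readout CellTiter-Glo luminescence.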
Six1-Eya2 blk: inhibitors of human Six1/Eya2 interaction. Q15475+O00167. AlphaScreen GST-Six1/His-Eya2 binding, biochemical; stronger effect = lower value. activity change, % (test concentration not listed). 360,000 compounds, 0.56% hits. AID 651725; in the data active = activity change below about -65%; inconclusive = mostly about -30% to -63%
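Compounds are tested against tagged Six1 and Eya2 proteins bridged by glutathione donor and nickel acceptor beads; after a one-hour incubation at 37 °C without light, AlphaScreen emission is recorded.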
TDP1 inh: inhibitors of human tyrosyl-DNA phosphodiesterase TDP1 | Potency, µM (doses to about 130 µM), for inactives: top-dose activity change, negative = inhibition, hits mostly inhibitors | AID 485290 | recombinant TDP1, AlphaScreen DNA substrate cleavage | 350,000 compounds, 0.28% hits; note: potency is the fitted concentration of half-maximal effect; nearly all actives have a fitted effect of over 40% in size
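AlphaScreen read-out: signal falls as enzyme removes the 3' tyrosine-FITC from a 5'-biotinylated DNA oligo (15 nM, 5 min, RT). Enzyme was E. coli-made recombinant Tdp1 at 1 nM, exposed to compound for 15 min beforehand; beads 10 ug/ml, 10 min.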
An asterisk follows results filed as active; ! = not confirmed by another sample; [ ] = dose if it differs, or a comment. Unless noted, calls come from the whole dose curve; as a rule, active = well fitted curve in the direction sought with a large enough effect; inconclusive = small, poorly fitted or top-dose-only effect, or another doubt; inactive = no such curve, though single readings can be large; an effect the other way counts as inactive or inconclusive. % is set by controls: 0 for no effect and ±100 for the full control effect.

Results for CC(C)OC(=O)OCOP(=O)(CO[C@H](C)Cn1cnc2c(N)ncnc21)OCOC(=O)OC(C)C ?
DT40 TDP1 CPT: 8.4µM*!; DT40 TDP1 no CPT: 11µM*!

How did CN(C)CCCOc1nn(Cc2ccccc2)c2ccccc12 do in these assays?
CtBP-E1A inh: -9; IL1B secr inh: -10; DT40 TDP1 CPT: inconclusive; DT40 TDP1 no CPT: 23µM*; Six1-Eya2 blk: 7; TDP1 inh: 6%[21 µM]

How did C=C1[C@@H]2CC[C@H]3[C@@]4(C)C[C@@H](O[C@@H]5O[C@H](CO)[C@H](OS(=O)(=O)O)[C@@H](OS(=O)(=O)O)[C@@H]5OC(=O)CC(C)C)C[C@@H](C(=O)O)[C@H]4CC[C@@]3(C2)[C@H]1O do in these assays?
TDP1 inh: 3%[56.1 µM]

What do the screens show for `COC(=O)C1=C(c2ccc(OC(F)(F)F)cc2)C[C@@H]2CC[C@H]1N2C(=O)NCc1ccc(F)cc1`?
CtBP-E1A inh: 5; IL1B secr inh: -9; DT40 TDP1 CPT: 18µM*; DT40 TDP1 no CPT: 21µM*; Six1-Eya2 blk: 9; TDP1 inh: 0%

What do the screens show for `Cn1c(O)c(C(=Nc2ccc(F)cc2)c2ccccc2Cl)c(=O)n(C)c1=O`?
CtBP-E1A inh: -3; IL1B secr inh: -24; DT40 TDP1 CPT: inconclusive; DT40 TDP1 no CPT: 7.3µM*; Six1-Eya2 blk: 11; TDP1 inh: 7%

How did COc1cccc(Oc2coc3cc(OC(=O)N(C)C)ccc3c2=O)c1 do in these assays?
CtBP-E1A inh: -20; IL1B secr inh: -22; DT40 TDP1 CPT: inconclusive; DT40 TDP1 no CPT: inconclusive; Six1-Eya2 blk: -11

How did CCN(CC)C(=O)N[C@@H]1C[C@H]2c3cccc4[nH]cc(c34)C[C@@H]2N(C)C1 do in these assays?
TDP1 inh: 10%[21 µM]

What do the screens show for `CC(=O)[C@H]1CC[C@H]2C3CC[C@H]4C[C@H](O)CC[C@]4(C)C3CC[C@]12C` (some centres undefined)?
TDP1 inh: 11%

What do the screens show for `N#CCn1c(CCl)nc2ccccc2c1=O`?
CtBP-E1A inh: -12; IL1B secr inh: -56*; DT40 TDP1 CPT: 4.6µM*; DT40 TDP1 no CPT: 2.6µM*; Six1-Eya2 blk: 6; TDP1 inh: 3%

What do the screens show for `c1cnc(N2CCC3(CCNCC3)CC2)nc1`?
DT40 TDP1 CPT: inconclusive; DT40 TDP1 no CPT: 23µM*

What do the screens show for `N#CC(C#N)=Cc1cccnc1`?
CtBP-E1A inh: -6; IL1B secr inh: -86*; DT40 TDP1 CPT: 9.2µM*; DT40 TDP1 no CPT: 9.2µM*; Six1-Eya2 blk: -1; TDP1 inh: 0%

What do the screens show for `FC(F)(F)c1ccc2c(c1)nnn2C1CCN(Cc2nnnn2Cc2ccccc2)CC1`?
CtBP-E1A inh: 0; IL1B secr inh: inconclusive; DT40 TDP1 CPT: inconclusive; DT40 TDP1 no CPT: inconclusive; Six1-Eya2 blk: 1; TDP1 inh: 0%

How did Cc1cccc(NC2=NCCCS2)c1C do in these assays?
CtBP-E1A inh: -3; IL1B secr inh: -2; DT40 TDP1 CPT: -32%; DT40 TDP1 no CPT: -15%; Six1-Eya2 blk: 1; TDP1 inh: 0%

Results for N#CCCn1cc(C(=O)NCc2ccccc2)c(-c2ccc3c(c2)OCCO3)n1 ?
CtBP-E1A inh: 4; IL1B secr inh: 12; DT40 TDP1 CPT: -6%; DT40 TDP1 no CPT: -12%; Six1-Eya2 blk: -1; TDP1 inh: -3%

Results for CCc1ccc(N2C(=O)NC(=O)/C(=C/c3cccn3CCOc3ccc(C(C)CC)cc3)C2=O)cc1 (centres undefined) ?
IL1B secr inh: -28; DT40 TDP1 CPT: inconclusive; DT40 TDP1 no CPT: 15µM*; Six1-Eya2 blk: -17; TDP1 inh: 0%

How did C[C@@H]1CN([C@H](C)CO)S(=O)(=O)c2ccc(C#Cc3cccc(F)c3)cc2O[C@@H]1CN(C)C(=O)CN1CCOCC1 do in these assays?
CtBP-E1A inh: -16; IL1B secr inh: inconclusive; DT40 TDP1 CPT: inconclusive; DT40 TDP1 no CPT: 18µM*; Six1-Eya2 blk: -23

Results for CCOC(=O)c1ccc(N=C(c2ccccc2)c2c(O)n(C)c(=O)n(C)c2=O)cc1 ?
CtBP-E1A inh: 1; DT40 TDP1 CPT: 2.9µM*; DT40 TDP1 no CPT: 7.3µM*; Six1-Eya2 blk: 4; TDP1 inh: -5%

What do the screens show for `CCC(=O)c1ccc(OC(=O)N(C)c2ccccc2)cc1`?
CtBP-E1A inh: 7; IL1B secr inh: 13; DT40 TDP1 CPT: 0%; DT40 TDP1 no CPT: -11%; Six1-Eya2 blk: 5; TDP1 inh: 3%

How did CCC(=O)OC1CCC2C3CCC4=CC(=O)CC[C@@]4(C)C3CC[C@]12C (some centres undefined) do in these assays?
DT40 TDP1 CPT: inconclusive; DT40 TDP1 no CPT: inconclusive; TDP1 inh: 6%[56.1 µM]

How did CCCCCCNc1nc(OC)nc(N2CC3CC(C2)c2cccc(=O)n2C3)n1 (centres undefined) do in these assays?
CtBP-E1A inh: 2; IL1B secr inh: -22; DT40 TDP1 CPT: inconclusive; DT40 TDP1 no CPT: inconclusive; Six1-Eya2 blk: 2; TDP1 inh: 2%

What do the screens show for `COc1ccc(-n2nnnc2C(CCc2ccccc2)N2CCC(n3c(=O)[nH]c4ccccc43)CC2)cc1` (centres undefined)?
CtBP-E1A inh: -18; DT40 TDP1 CPT: inconclusive; DT40 TDP1 no CPT: 23µM*; Six1-Eya2 blk: -21

How did CCC1(C)CC(C(N)=S)CCO1 (centres undefined) do in these assays?
CtBP-E1A inh: 3; IL1B secr inh: -8; DT40 TDP1 CPT: 18µM*; DT40 TDP1 no CPT: 21µM*; Six1-Eya2 blk: -2; TDP1 inh: -7%

What do the screens show for `COC(=O)C1=C(c2ccc(-c3ccccc3)c(F)c2)C[C@@H]2CC[C@H]1N2C(=O)NCCCOC(C)C`?
CtBP-E1A inh: -2; IL1B secr inh: -10; DT40 TDP1 CPT: 15µM*; DT40 TDP1 no CPT: 13µM*; Six1-Eya2 blk: 3; TDP1 inh: 0%

How did CCc1ccc(NC(=O)CCNC(=O)N2C[C@H]3C[C@@H](C2)c2cccc(=O)n2C3)cc1 do in these assays?
CtBP-E1A inh: 15; IL1B secr inh: 2; DT40 TDP1 CPT: -15%; DT40 TDP1 no CPT: -2%; Six1-Eya2 blk: 2

Results for Cc1cccc(OCCn2cccc2/C=C2/C(=O)NC(=O)N(Cc3ccco3)C2=O)c1 ?
CtBP-E1A inh: -3; IL1B secr inh: inconclusive; DT40 TDP1 CPT: 0%; DT40 TDP1 no CPT: -5%; Six1-Eya2 blk: -29; TDP1 inh: -10%

How did COc1ccc(C(=O)N2CCC3(CC2)OCCO3)cc1 do in these assays?
CtBP-E1A inh: -9; IL1B secr inh: 1; DT40 TDP1 CPT: -22%; DT40 TDP1 no CPT: 2%; Six1-Eya2 blk: 6
